Among all 310,000 compounds or so, about 14,000 (4.5%) showed an effect of 50% or more. Effects have a minus sign here. Many of the other results were omitted from the sample, so strong results are more common in it than they were.
Target: human ether-à-go-go-related gene (hERG) potassium channel (human, UniProt Q12809)
Assay: primary screen, population patch clamp on CHO cells stably expressing hERG; higher = less effect of the substance
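Note: peak tail current of the secondary pulse compared with the same well before compound.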

Chain of human ether-à-go-go-related gene (hERG) potassium channel (Q12809 whole entry, looked up): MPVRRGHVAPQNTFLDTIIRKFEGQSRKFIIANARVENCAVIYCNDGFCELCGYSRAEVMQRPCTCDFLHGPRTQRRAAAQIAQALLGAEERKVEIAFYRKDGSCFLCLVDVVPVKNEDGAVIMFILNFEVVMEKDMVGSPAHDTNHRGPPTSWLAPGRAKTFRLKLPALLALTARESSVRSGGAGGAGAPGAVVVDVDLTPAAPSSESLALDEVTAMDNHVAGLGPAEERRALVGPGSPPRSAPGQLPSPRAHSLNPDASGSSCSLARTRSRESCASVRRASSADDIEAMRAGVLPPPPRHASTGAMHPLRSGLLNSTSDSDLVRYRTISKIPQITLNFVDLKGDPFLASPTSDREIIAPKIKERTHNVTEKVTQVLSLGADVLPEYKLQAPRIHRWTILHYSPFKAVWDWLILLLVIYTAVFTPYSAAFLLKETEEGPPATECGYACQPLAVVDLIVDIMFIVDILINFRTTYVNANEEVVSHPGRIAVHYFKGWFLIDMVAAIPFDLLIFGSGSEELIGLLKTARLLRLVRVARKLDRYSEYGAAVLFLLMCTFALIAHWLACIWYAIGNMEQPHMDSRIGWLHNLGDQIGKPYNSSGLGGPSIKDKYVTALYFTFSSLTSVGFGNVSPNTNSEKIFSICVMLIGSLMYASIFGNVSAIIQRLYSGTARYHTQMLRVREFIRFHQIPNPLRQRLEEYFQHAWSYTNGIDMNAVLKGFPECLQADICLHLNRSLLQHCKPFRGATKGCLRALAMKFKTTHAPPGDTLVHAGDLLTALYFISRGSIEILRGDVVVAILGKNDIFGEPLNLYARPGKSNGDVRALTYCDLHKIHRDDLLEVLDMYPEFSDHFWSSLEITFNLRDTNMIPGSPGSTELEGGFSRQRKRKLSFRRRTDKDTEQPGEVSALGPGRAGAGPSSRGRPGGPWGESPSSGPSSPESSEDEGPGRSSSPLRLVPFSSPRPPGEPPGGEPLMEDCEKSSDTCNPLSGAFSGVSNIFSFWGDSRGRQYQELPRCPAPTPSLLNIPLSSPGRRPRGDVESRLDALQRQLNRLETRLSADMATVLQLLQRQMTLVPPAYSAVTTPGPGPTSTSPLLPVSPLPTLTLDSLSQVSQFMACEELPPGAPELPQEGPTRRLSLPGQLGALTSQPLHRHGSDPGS

How did the “hERG current change (%, negative = inhibition) at 10uM” value turn out when `O=[N+]([O-])c1ccc(N2CCN(C(=S)Nc3ccc(F)cc3)CC2)cc1` was run?
The value was -44.4%.

For `CCOCCn1c(CN2CCN(c3ccc(OC)cc3)CC2)nc2c1c(=O)n(C)c(=O)n2C`, which “hERG current change (%, negative = inhibition) at 10uM” value is on record?
The value was -41.2%.

Which “hERG current change (%, negative = inhibition) at 10uM” value does the source give for `COc1ccc(CC(=O)NCC2CCCN(Cc3ccc(OC(F)(F)F)cc3)C2)cc1` (stereo not shown) here?
The value was -63.7%.

How did the “hERG current change (%, negative = inhibition) at 10uM” value turn out when `CN1C(CC(O)c2ccccc2)CCCC1CC(O)c1ccccc1.Cl` (stereo not shown) was run?
The value was -67.8%.

`O=C(NNc1ccc(Cl)cc1)C1CCC1` was tested. Which “hERG current change (%, negative = inhibition) at 10uM” value did it give?
Its value is 16.6%.

With `Cc1ccc(C)c(C(C)NC(=O)C2CCCO2)c1` (stereo not shown) as the compound, how does the “hERG current change (%, negative = inhibition) at 10uM” value read?
Its value is 17.6%.

For `CCCCN(C)C(=O)C1CCN(Cc2cccnc2)CC1`, which “hERG current change (%, negative = inhibition) at 10uM” value is on record?
The value was 9.71%.

`CCOC(=O)c1[nH]cnc1C(=O)Nc1ccc(C)cc1` was tested. Which “hERG current change (%, negative = inhibition) at 10uM” value did it give?
Its value is 11.6%.

With `CC(C)CCNC(=O)C1CCN(Cc2cccc(OCc3ccccc3)c2)CC1.O=C(O)C(=O)O` as the compound, how does the “hERG current change (%, negative = inhibition) at 10uM” value read?
Its value is -50.8%.

`CC(C)O.COC(=O)Nc1ccc2c(c1)N(C(=O)CCN1CCN3CCCC3C1)c1ccccc1CC2.Cl.O` (stereo not shown) was tested. Which “hERG current change (%, negative = inhibition) at 10uM” value did it give?
The value was 1.43%.

With `O=C(NCC1COCCO1)C1CCN(S(=O)(=O)c2ccccc2)CC1` (stereo not shown) as the compound, how does the “hERG current change (%, negative = inhibition) at 10uM” value read?
Its value is -7.05%.

With `CCOc1ccc(/C(O)=C2/C(=O)C(=O)N(CCN(C)C)C2c2ccccc2)cc1Cl` (stereo not shown) as the compound, how does the “hERG current change (%, negative = inhibition) at 10uM” value read?
Its value is -5.2%.

With `CCCn1c2c(c(O)c(C(=O)NC)c1=O)CCCC2` as the compound, how does the “hERG current change (%, negative = inhibition) at 10uM” value read?
Its value is -6.66%.

Which “hERG current change (%, negative = inhibition) at 10uM” value does the source give for `CC1=C(C(=O)OCc2ccccc2)C(c2ccc(Cl)cc2Cl)NC(=O)N1CCCCCC(=O)O` (stereo not shown) here?
The value was -16.2%.

`CCN(CC)S(=O)(=O)c1cccc(-c2nnc(SCC(=O)c3ccc(Cl)s3)n2C)c1` was tested. Which “hERG current change (%, negative = inhibition) at 10uM” value did it give?
The value was -52.7%.

With `O=C(NCc1cccc(Br)c1)c1cc(-c2ccccc2)nn1CC1CC(c2cccnc2)=NO1` (stereo not shown) as the compound, how does the “hERG current change (%, negative = inhibition) at 10uM” value read?
Its value is -62.8%.

Which “hERG current change (%, negative = inhibition) at 10uM” value does the source give for `Cc1nc2ccccc2c(=O)n1-c1ccc(Cl)cc1Cl` here?
The value was -0.324%.

`CC(NC(=O)COc1ccc([N+](=O)[O-])cc1)c1ccccc1` (stereo not shown) was tested. Which “hERG current change (%, negative = inhibition) at 10uM” value did it give?
Its value is -34.5%.

With `O=C(CSc1nnc(NC(=O)c2ccccc2C(=O)O)s1)Nc1ccccc1Cl` as the compound, how does the “hERG current change (%, negative = inhibition) at 10uM” value read?
Its value is 24%.

How did the “hERG current change (%, negative = inhibition) at 10uM” value turn out when `Cc1ccc(S(=O)(=O)N2CCOCC2)cc1C(=O)NCCCn1ccnc1` was run?
Its value is 15.6%.

How did the “hERG current change (%, negative = inhibition) at 10uM” value turn out when `CC1(C)CCCC2=C1CC1C(=O)N(Cc3cccnc3)C(=O)C1C2` (stereo not shown) was run?
The value was -5.71%.

How did the “hERG current change (%, negative = inhibition) at 10uM” value turn out when `CCC1CCCCN1C(=O)Cn1c(=O)n(CCC(=O)NCc2ccco2)c(=O)c2sccc21` (stereo not shown) was run?
Its value is -6.12%.

`CC(=O)c1cccc(CN2CCN(Cc3ccc(F)cc3)C(CCO)C2)c1` (stereo not shown) was tested. Which “hERG current change (%, negative = inhibition) at 10uM” value did it give?
The value was -32.9%.

With `Cc1ccccc1-n1c(SCC(=O)NCc2cccs2)nc2ccccc2c1=O` as the compound, how does the “hERG current change (%, negative = inhibition) at 10uM” value read?
The value was -17.4%.

Which “hERG current change (%, negative = inhibition) at 10uM” value does the source give for `CC1(C)CC(NC(=O)c2ccc(Cl)c(S(=O)(=O)N(Cc3ccccc3)c3ccccc3)c2)CC(C)(C)N1` here?
The value was -62.3%.

Which “hERG current change (%, negative = inhibition) at 10uM” value does the source give for `CCCN(CCC)CCCNC(=S)Nc1ccc2nc(N3CCN(CC)CC3)cc(C)c2c1` here?
Its value is -3.08%.

`CC1=CC(C/C(C)=C/COc2ccc3ccc(=O)oc3c2)OC1=O` (stereo not shown) was tested. Which “hERG current change (%, negative = inhibition) at 10uM” value did it give?
Its value is 2.36%.

For `CN(C)CCC(O)(c1ccccc1)c1ccccc1.Cl`, which “hERG current change (%, negative = inhibition) at 10uM” value is on record?
Its value is -20.2%.

For `Cc1ccc(-n2nc3c(=O)n(CC(=O)NCc4cccs4)nc(C)c3c2C)cc1`, which “hERG current change (%, negative = inhibition) at 10uM” value is on record?
The value was -20.1%.

For `Cc1ccc(NC(=O)COC(=O)CCC(=O)c2ccc(Cl)cc2)cc1S(=O)(=O)N(C)C`, which “hERG current change (%, negative = inhibition) at 10uM” value is on record?
The value was -1.5%.

Which “hERG current change (%, negative = inhibition) at 10uM” value does the source give for `NC(=O)Cn1cnc(-c2ccccc2)c1` here?
Its value is 9.58%.

`CN(C)c1ccc(/C=C(\NC(=O)c2ccccc2)C(=O)NCCCn2ccnc2)cc1` was tested. Which “hERG current change (%, negative = inhibition) at 10uM” value did it give?
The value was -9.78%.

How did the “hERG current change (%, negative = inhibition) at 10uM” value turn out when `CC(=O)Nc1cc(C(=O)N2CCC3(CC2)OCCO3)ccc1Sc1ccc(F)cc1` was run?
The value was 2.37%.

For `COc1ccc(CCN(C)C2CCCN(C(=O)CCC(F)(F)F)C2)cc1OC` (stereo not shown), which “hERG current change (%, negative = inhibition) at 10uM” value is on record?
Its value is -52%.

Which “hERG current change (%, negative = inhibition) at 10uM” value does the source give for `Cc1ccccc1-c1cc(C(=O)NCc2ccc3c(c2)OCO3)n(CC2CC(c3cccnc3)=NO2)n1` (stereo not shown) here?
Its value is -20.8%.

For `CC(C)Cc1nc2oc3c(=O)[nH]cnc3c2c2c1CCC2`, which “hERG current change (%, negative = inhibition) at 10uM” value is on record?
Its value is -7.29%.

`COCC(=O)NC1CC(C)(C)Cc2c1cnn2-c1ccc(F)cc1` (stereo not shown) was tested. Which “hERG current change (%, negative = inhibition) at 10uM” value did it give?
Its value is -64.9%.

How did the “hERG current change (%, negative = inhibition) at 10uM” value turn out when `CCN(CC)S(=O)(=O)c1cccc(-c2n[nH]c(=S)n2C)c1` was run?
The value was -51.8%.

For `CCc1ccc(NC(=O)C2CCCCC2C(=O)O)cc1` (stereo not shown), which “hERG current change (%, negative = inhibition) at 10uM” value is on record?
Its value is 11.8%.

How did the “hERG current change (%, negative = inhibition) at 10uM” value turn out when `Cc1csc(NC(=O)C2C3C=CC(C3)C2C(=O)O)n1` (stereo not shown) was run?
Its value is -6.11%.

For `O=C(Nc1ccc(F)cc1)N(CCCN1CCOCC1)Cc1cc2cc3c(cc2[nH]c1=O)OCO3`, which “hERG current change (%, negative = inhibition) at 10uM” value is on record?
The value was -49.3%.

For `CCOc1ccccc1C1CC(=O)NC2=C1C(=O)CCC2` (stereo not shown), which “hERG current change (%, negative = inhibition) at 10uM” value is on record?
The value was 13.6%.

How did the “hERG current change (%, negative = inhibition) at 10uM” value turn out when `COc1ccc(CNC(=O)Cc2nn(C)c(=O)c3ccccc23)cc1` was run?
Its value is -14.2%.

How did the “hERG current change (%, negative = inhibition) at 10uM” value turn out when `CN(C)CCCN(C(=O)c1ccc(S(=O)(=O)N(C)Cc2ccccc2)cc1)c1nc2cc3c(cc2s1)OCO3.Cl` was run?
The value was -51.7%.

`Cc1c(C)c2ccc(OC(C)C(=O)N3CC[C@@]4(O)CCCC[C@H]4C3)cc2oc1=O` (stereo partly shown) was tested. Which “hERG current change (%, negative = inhibition) at 10uM” value did it give?
The value was -11.2%.

For `O=C(CCN1C(=O)c2ccccc2C1=O)N1CCC(c2ccccc2)C1` (stereo not shown), which “hERG current change (%, negative = inhibition) at 10uM” value is on record?
The value was -43%.

For `Cc1cc(C)c2cc(C#N)c(NCCOC(=O)c3ccccc3C)nc2c1`, which “hERG current change (%, negative = inhibition) at 10uM” value is on record?
The value was -54.8%.

How did the “hERG current change (%, negative = inhibition) at 10uM” value turn out when `COc1ccc(C2=NS(=O)(=O)N(C)C(C(=O)N3CCCCC3)=C2)cc1OC` was run?
The value was -4.54%.

For `O=c1nc2ccccc2c2n1CC(CN1CCN(Cc3ccccc3)CC1)N2` (stereo not shown), which “hERG current change (%, negative = inhibition) at 10uM” value is on record?
The value was -66.1%.

Which “hERG current change (%, negative = inhibition) at 10uM” value does the source give for `CC(C)Cn1c(N)c(C(=O)COC(=O)c2cc(F)cc(F)c2)c(=O)n(C)c1=O` here?
Its value is -42.1%.

How did the “hERG current change (%, negative = inhibition) at 10uM” value turn out when `Cc1nn(-c2ccc(N3CCCCC3)nn2)c(C)c1CCC(=O)Nc1cccc(F)c1` was run?
The value was -19%.

How did the “hERG current change (%, negative = inhibition) at 10uM” value turn out when `COc1cc2c(-c3ccc4[nH]ccc4c3)c(-c3ccc(C#N)cc3)oc(=O)c2cc1OC` was run?
The value was 20.9%.

`COc1cc(CN2CCCCC2C(=O)Nc2ccc(Oc3ccccc3)nc2)ccc1O` (stereo not shown) was tested. Which “hERG current change (%, negative = inhibition) at 10uM” value did it give?
Its value is -4.36%.

`CCOC(=O)N[C@H](Cc1c[nH]c2ccccc12)C(=O)NC1CC1` was tested. Which “hERG current change (%, negative = inhibition) at 10uM” value did it give?
The value was 3.42%.

How did the “hERG current change (%, negative = inhibition) at 10uM” value turn out when `COc1ccc(NC(=O)C2=CC(c3ccc(OC)c(OC)c3)=NS(=O)(=O)N2C)cc1` was run?
The value was -4%.

`O=C(NCC(=O)N1CCN(S(=O)(=O)c2ccccc2F)CC1)c1ccc2ccccc2c1` was tested. Which “hERG current change (%, negative = inhibition) at 10uM” value did it give?
Its value is -12.2%.

For `CSc1ccccc1NS(=O)(=O)c1cccc2nonc12`, which “hERG current change (%, negative = inhibition) at 10uM” value is on record?
The value was 1.51%.

`CCS(=O)(=O)NCC(c1cccnc1)N1CCN(c2ccccc2F)CC1` (stereo not shown) was tested. Which “hERG current change (%, negative = inhibition) at 10uM” value did it give?
The value was -3.19%.

For `Cc1cc(C)c2c(N)c(S(=O)(=O)Cc3ccccc3)sc2n1`, which “hERG current change (%, negative = inhibition) at 10uM” value is on record?
Its value is -33.3%.

`CCC(Oc1cc(Cl)ccc1Cl)C(=O)N1CCC2(CC1)OCCO2` (stereo not shown) was tested. Which “hERG current change (%, negative = inhibition) at 10uM” value did it give?
The value was 4.7%.

Which “hERG current change (%, negative = inhibition) at 10uM” value does the source give for `Cc1sc2nc(SC3CCOC3=O)n(Cc3ccccc3)c(=O)c2c1C` (stereo not shown) here?
The value was -9.22%.
